Several values for one entry are separate records, joined by “and”; a condition that tells them apart may be missing. Equal entries are not always repeated. Out of some 5,500 compounds screened, about 2,000 (36%) were called active. Another 18% or so got no clear call; they are omitted. Cut-off read from the data, not from the text of the source: active = normalized growth mostly below about 0.91 (no sharp cut-off); inconclusive = no clear call, values can overlap the other calls; inactive = mostly above about 0.92. This is one part of the list.
Assay: chemical genetic growth profiling, strain panel (AID 1159580);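 note: tested at 20 µM; growth read once vehicle control cultures reached saturation at 30 °C; 1 = growth at the plate median or of vehicle wells; lower values mean less growth of the strain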
Conditions: S. cerevisiae deletion strains, growth OD

Measured: normalized growth

Cc1[nH]c2ccccc2c1CN(C)C
inactive: locus YAL021C, strain ccr4, active compounds read low 1.01 | locus YAL026C, strain drs2, active compounds read low 1.03 | locus YAL030W, strain snc1, active compounds read low 1.02 | locus YBL061C, strain skt5, active compounds read low 1.02 | locus YBR009C, strain hhf1, active compounds read low 1.02 | locus YBR021W, strain FUR4, active compounds read low 0.951 | locus YBR023C, strain chs3, active compounds read low 1.02 | locus YBR171W, strain sec66, active compounds read low 1.02 | locus YBR229C, strain ROT2, active compounds read low 0.998 | locus YBR231C, strain swc5, active compounds read low 1.02 | locus YBR279W, strain paf1, active compounds read low 1.01 | locus YCL011C, strain gbp2, active compounds read low 1.02 | locus YCL016C, strain dcc1, active compounds read low 1.01 | locus YCL029C, strain bik1, active compounds read low 0.986 | locus YCL069W, strain vba3, active compounds read low 1.01 | locus YCR088W, strain abp1, active compounds read low 1.02 | locus YDL005C, strain med2, active compounds read low 1.03 | locus YDL035C, strain GPR1, active compounds read low 1.01 | locus YDL040C, strain nat1, active compounds read low 1.02 | locus YDL074C, strain BRE1, active compounds read low 1 | locus YDL101C, strain DUN1, active compounds read low 1.01 | locus YDL134C, strain PPH21, active compounds read low 1.02 | locus YDL185W, strain tfp1, active compounds read low 1.01 | locus YDL192W, strain arf1, active compounds read low 0.983 | locus YDR001C, strain nth1, active compounds read low 1.01 | locus YDR069C, strain doa4, active compounds read low 1.02 | locus YDR101C, strain arx1, active compounds read low 0.968 | locus YDR137W, strain rgp1, active compounds read low 1.03 | locus YDR150W, strain NUM1, active compounds read low 1.01 | locus YDR159W, strain sac3, active compounds read low 1.05 | locus YDR162C, strain NBP2, active compounds read low 1.07 | locus YDR195W, strain ref2 1.03 | locus YDR297W, strain sur2, active compounds read low 1.02 | locus YDR318W, strain mcm21, active compounds read low 0.995 | locus YDR334W, strain swr1, active compounds read low 1.01 | locus YDR335W, strain msn5, active compounds read low 1.01 | locus YDR388W, active compounds read low 0.993 | locus YDR392W, strain spt3, active compounds read low 1.03 | locus YDR502C, strain sam2, active compounds read low 0.987 | locus YEL003W, strain gim4, active compounds read low 1.01 | locus YEL037C, strain rad23, active compounds read low 1.01 | locus YEL061C, strain CIN8 (second series), active compounds read low 1.03 | locus YEL061C, strain CIN8, active compounds read low 1.02 | locus YER015W, strain faa2, active compounds read low 1.01 | locus YER016W, strain bim1, active compounds read low 1.01 | locus YER110C, active compounds read low 0.984 | locus YER111C, strain swi4, active compounds read low 1.03 | locus YER155C, strain BEM2, active compounds read low 0.983 | locus YER167W, strain BCK2, active compounds read low 1 | locus YFR010W, strain ubp6, active compounds read low 1.01 | locus YGL078C, strain dbp3, active compounds read low 1.01 | locus YGL086W, strain mad1, active compounds read low 0.996 | locus YGL167C, strain pmr1, active compounds read low 1.04 | locus YGL173C, strain kem1, active compounds read low 1.03 | locus YGL227W, strain vid30, active compounds read low 1.01 | locus YGL240W, strain doc1, active compounds read low 1.01 | locus YGL248W, strain PDE1, active compounds read low 1.03 | locus YGL253W, strain hxk2, active compounds read low 1.02 | locus YGR135W, strain pre9, active compounds read low 0.995 | locus YGR229C, strain SMI1, active compounds read low 1.06 | locus YGR252W, strain gcn5, active compounds read low 0.908 | locus YHR013C, strain ard1, active compounds read low 1.03 | locus YHR027C, strain rpn1, active compounds read low 1.03 | locus YHR030C, strain SLT2, active compounds read low 1 and 0.988 | locus YHR079C, strain IRE1 (second series), active compounds read low 0.995 | locus YHR079C, strain IRE1, active compounds read low 0.982 | locus YHR094C, strain hxt1, active compounds read low 0.989 | locus YHR129C, strain ARP1, active compounds read low 1.01 | locus YHR142W, strain chs7, active compounds read low 1.03 | locus YHR200W, strain rpn10, active compounds read low 0.991 | locus YIL066C, strain RNR3, active compounds read low 1.02 | locus YIL073C, strain SPO22, active compounds read low 1.02 | locus YIL125W, strain kgd1, active compounds read low 1.01 | locus YIR030C, strain dcg1, active compounds read low 0.99 | locus YJL092W, strain hpr5, active compounds read low 1.01 | locus YJL095W, strain BCK1 (second series), active compounds read low 1.02 | locus YJL095W, strain BCK1, active compounds read low 1.06 and 0.973 | locus YJL115W, strain asf1, active compounds read low 1.02 | locus YJL129C, strain trk1, active compounds read low 1.03 | locus YJL134W, strain LCB3, active compounds read low 0.994 | locus YJL154C, strain vps35, active compounds read low 1.02 | locus YJL164C, strain tpk1, active compounds read low 1.01 | locus YJL166W, strain qcr8, active compounds read low 1.02 | locus YJL168C, strain set2, active compounds read low 0.993 | locus YJL187C, strain SWE1 (second series), active compounds read low 1.01 | locus YJL187C, strain SWE1, active compounds read low 1.02 | locus YJR043C, strain POL32, active compounds read low 0.995 | locus YJR066W, strain TOR1, active compounds read low 0.906

Source: PubChem BioAssay AID1159580 (chemical genetic matrix, 2015)
